How the values were obtained:
Experiment in all cases: PBM binding z-score (relative to random genomic background probes); higher = stronger binding; sequences stand for … in GC…GCGATTGACAGCGTAGAATGAAGG
[1] = test system: FXR:RXRa (NR concentration 270 nM, RXRa partner concentration 90 nM)
Procedure, shortened: (§1)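 Antibodies against each partner of ligand-free nuclear receptor dimers (one per run) detected binding on custom Agilent 4×180K protein-binding microarrays after 1 h incubation. The double-stranded probes had 34-nt variable regions carrying direct-repeat seeds, single-nucleotide variants, half-site ablations and random human genomic background sequences. Binding z-scores, from regression-normalized fluorescence, use the random background probes as reference.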

[2] = test system: LXRa:RXRa (NR concentration 270 nM, RXRa partner concentration 90 nM)
Procedure, shortened: as §1

[3] = test system: LXRa homodimer (NR concentration 270 nM)
Procedure, shortened: as §1

[4] = test system: LXRb:RXRa (NR concentration 270 nM, RXRa partner concentration 90 nM)
Procedure, shortened: as §1

[5] = test system: LXRb homodimer (NR concentration 270 nM)
Procedure, shortened: as §1

[6] = test system: PPARa:RXRa (NR concentration 270 nM, RXRa partner concentration 90 nM)
Procedure, shortened: as §1

[7] = test system: PPARg:RXRa (NR concentration 180 nM, RXRa partner concentration 90 nM)
Procedure, shortened: as §1

[8] = test system: PPARg:RXRa 270nM:90nM, anti-RXR (NR concentration 270 nM, RXRa partner concentration 90 nM)
Procedure, shortened: as §1

[9] = test system: PPARg:RXRa 30nM:10nM, anti-RXR (NR concentration 30 nM, RXRa partner concentration 10 nM)
Procedure, shortened: as §1

[10] = test system: PPARg:RXRa 90nM:30nM, anti-RXR (NR concentration 90 nM, RXRa partner concentration 30 nM)
Procedure, shortened: as §1

[11] = test system: PPARg:RXRa DBDmut IVT, anti-RXR (DBD mutation: RXRa K156A/R161A, NR concentration 270 nM, RXRa partner concentration 90 nM)
Procedure, shortened: as §1

[12] = test system: PPARg:RXRa IVT, anti-PPARg (NR concentration 270 nM, RXRa partner concentration 90 nM)
Procedure, shortened: as §1

[13] = test system: PPARg DBDmut:RXRa IVT, anti-PPARg (DBD mutation: PPARg1 K132A/R137A, NR concentration 270 nM, RXRa partner concentration 90 nM)
Procedure, shortened: as §1

[14] = test system: PPARg DBDmut IVT, anti-PPARg (DBD mutation: PPARg1 K132A/R137A, NR concentration 270 nM)
Procedure, shortened: as §1

[15] = test system: PPARg homodimer (NR concentration 180 nM)
Procedure, shortened: as §1

[16] = test system: PXR:RXRa (NR concentration 270 nM, RXRa partner concentration 90 nM)
Procedure, shortened: as §1

[17] = test system: PXR homodimer (NR concentration 270 nM)
Procedure, shortened: as §1

[18] = test system: RARa:RXR (NR concentration 270 nM, RXRa partner concentration 90 nM)
Procedure, shortened: as §1

[19] = test system: RARa homodimer (NR concentration 270 nM)
Procedure, shortened: as §1

[20] = test system: RARb:RXRa (NR concentration 270 nM, RXRa partner concentration 90 nM)
Procedure, shortened: as §1

| Sequence | PBM binding z-score [1] | PBM binding z-score [2] | PBM binding z-score [3] | PBM binding z-score [4] | PBM binding z-score [5] | PBM binding z-score [6] | PBM binding z-score [7] | PBM binding z-score [8] | PBM binding z-score [9] | PBM binding z-score [10] | PBM binding z-score [11] | PBM binding z-score [12] | PBM binding z-score [13] | PBM binding z-score [14] | PBM binding z-score [15] | PBM binding z-score [16] | PBM binding z-score [17] | PBM binding z-score [18] | PBM binding z-score [19] | PBM binding z-score [20] |
| --- | --- | --- | --- | --- | --- | --- | --- | --- | --- | --- | --- | --- | --- | --- | --- | --- | --- | --- | --- | --- |
| CCAAGTAGGTTATGGGGCATTCAGGCAACGGTGA | 0.142 | 0.353 | -0.344 | 0.363 | -0.655 | 2.93 | 5.23 | 5.69 | 4.33 | 5.84 | 5.49 | 4.96 | 0.251 | 0.296 | 1.18 | -0.156 | -0.101 | 0.207 | 0.919 | 1.05 |
| CCTACTGGGCCACGAAAGGACATTGATTCAGTGA | 0.276 | 0.0312 | 0.0181 | -0.441 | -0.67 | 0.738 | 1.63 | 1.22 | -0.124 | 0.606 | 4.98 | 5.21 | 0.3 | -0.299 | 0.467 | -0.024 | -0.134 | 0.342 | 0.45 | 1.11 |
| CCTACTGGGCCAAAAAGGTCATTTATGCCGATAA | 3.57 | 4.05 | 4.05 | 4.58 | 0.674 | 4.48 | 3.08 | 3.67 | 1.23 | 2.79 | 3.34 | 3.95 | 0.881 | -0.177 | 3.37 | 4.67 | 3.36 | 4.88 | 1.02 | 3.7 |
| CGAACGAGGGCATGAGTTGATAGCTAATGCCGAT | 0.677 | 0.398 | -0.532 | 0.00979 | -0.952 | 1.51 | 1.53 | 1.5 | 0.214 | 0.782 | 2.71 | 2.2 | 0.229 | -0.661 | 0.249 | 0.689 | 0.178 | 0.401 | 0.0358 | 2.08 |
| GGAACGAGGACAAAGTTGATAGCATCTGTCGACG | -0.0589 | -0.208 | -0.722 | -0.455 | -0.842 | 2.4 | 4.11 | 5.44 | 3.91 | 5.14 | 1.35 | 1.44 | -0.283 | -0.95 | -0.0718 | -0.043 | -0.312 | 0.0802 | 0.0714 | 0.942 |
| TCTGCTAGGTCAACGATGGTCAGATAATCTGCTA | 3.65 | 2.85 | 0.0239 | 1.94 | 0.0958 | 3.3 | 2.82 | 3.22 | 2.1 | 2.55 | 4.35 | 4.34 | -0.0109 | 0.256 | 1.82 | 2.15 | -0.779 | 2.44 | -0.13 | 4.26 |
| CCGACTGGGGCATAAGGTTACCAAAAGCCAGCCC | 0.243 | 1.26 | -0.202 | 0.884 | -1.26 | 2.36 | 2.34 | 3.15 | 0.904 | 2.48 | 2.7 | 3.25 | -0.301 | -0.942 | 0.779 | 0.576 | -0.64 | 1.73 | 0.0494 | 1.81 |
| TCTTGTAGATCAAGCAGATTAAGAAAGCCTGAGT | 0.096 | -0.059 | -0.156 | 0.0422 | -0.403 | 0.442 | -0.257 | 1.19 | 2.63 | 2.02 | 1.46 | 0.135 | -0.162 | 0.384 | -0.288 | 0.232 | -0.000804 | 0.536 | -0.326 | -0.301 |
| ACTATTAGTTGAGACGAGGGCAACTGATAGGTTG | 0.629 | -0.0348 | 0.074 | -0.0916 | -0.0432 | 0.621 | 0.7 | 0.45 | 0.365 | 0.668 | 0.393 | 0.643 | 1.37 | 1.23 | 0.253 | 1.22 | 0.231 | 0.44 | 0.299 | 1.16 |

From the supplement of paper PMC6555819
